Sampled rows, rich in hits. Any-hit rate of the full collection: about 6.6%.
FBA Mtb inh = Mtb fructose-bisphosphate aldolase inhibition; P9WQA3; purified M. tuberculosis FBA, fluorescence read-out; inhibition, % at 1 µM; hit rate 2.3% among 360,000; AID 588726; in the data active means inhibition above about 27%
Target sequence (P9WQA3 whole entry, looked up): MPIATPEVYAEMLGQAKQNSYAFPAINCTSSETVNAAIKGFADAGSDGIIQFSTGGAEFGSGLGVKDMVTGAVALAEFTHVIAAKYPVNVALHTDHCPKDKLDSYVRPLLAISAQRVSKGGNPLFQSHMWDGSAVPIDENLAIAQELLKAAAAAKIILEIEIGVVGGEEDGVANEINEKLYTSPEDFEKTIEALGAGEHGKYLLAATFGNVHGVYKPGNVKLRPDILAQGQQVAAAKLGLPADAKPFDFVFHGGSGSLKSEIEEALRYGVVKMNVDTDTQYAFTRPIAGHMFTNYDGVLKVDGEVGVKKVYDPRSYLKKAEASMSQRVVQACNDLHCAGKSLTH
GDH-TPI counter = counter-screen for M. tuberculosis FBA inhibitors: GDH-TPI coupled enzymes. GDH-TPI coupled enzyme counterscreen, NADH absorbance. inhibition, % at 4.8 µM. hit rate 1.2% among 360,000; in the data active means inhibition above about 30%
Bead autofluor = counter-screen for toxin protease inhibitors: compound fluorescence; hit rate 3.1% among 360,000; compound autofluorescence counterscreen, microsphere flow cytometry; hits give high values; fluorescence intensity (no concentration beside the values); in the data active means fluorescence intensity above about 16000; inconclusive means no clear call, values can overlap the other calls
BoNT A protease = blocks Botulinum neurotoxin A light chain protease; inhibition, % at 10 µM; hit rate 0.17% among 360,000; AID 588499; multiplex microsphere protease substrate cleavage, flow cytometry
BoNT F protease = blocks Botulinum neurotoxin F light chain protease | Multiplex microsphere protease cleavage assay, flow cytometry | inhibition, % at 10 µM | hit rate 0.22% among 360,000; in the data active means inhibition above about 35%, passing the limit was not always enough; inconclusive means no clear call, values can overlap the other calls
Anthrax LF inh2 = inhibitors of Bacillus anthracis lethal factor protease. P15917. multiplex microsphere protease cleavage assay, LF. inhibition, % at 10 µM. hit rate 0.12% among 360,000
Of the large screens only hits and unclear results are named; the others gave an inactive call. Unless noted, no stated cut-off is given here; in the data, active means inhibition above about 30%; inconclusive means no clear call, values can overlap the other calls; inactive means below that.

COc1ccc(/C=N\NC(=O)/C(=C\Nc2nccc(C)n2)NC(=O)c2ccccc2)cc1	GDH-TPI counter 63
CCOc1ccc(Nc2nc3ccccc3c(=O)s2)cc1	none
Cc1cc(/C=C(\C#N)C(=O)NCc2ccco2)c(C)n1-c1cccnc1	GDH-TPI counter 31.0
CCOC(=O)c1sc2nc(C)nc(Nc3ccccc3)c2c1C	none
C=CCNC(=O)CN1C(=O)C2C3c4ccccc4C(c4ccccc43)C2C1=O (stereo unspecified)	none
COc1nc2c(c(-c3cc(Br)cs3)c1C#N)Cc1ccccc1-2	none (no result: Bead autofluor, BoNT A protease, BoNT F protease, Anthrax LF inh2)
CC(=O)C1C(c2cccc(F)c2)c2c(n[nH]c2C)CC1(C)O (stereo unspecified)	BoNT A protease inconclusive, BoNT F protease inconclusive
CCOC(=O)c1oc2nc3c(cc2c1N)CCCC3	none (no result: Bead autofluor, BoNT A protease, BoNT F protease, Anthrax LF inh2)
COCCCn1c(=N)c(C(=O)NCC2CCCO2)cc2c(=O)n3ccccc3nc21 (stereo unspecified)	FBA Mtb inh active
CCCCN1C(=O)C(CC(=O)NCCCN(C)C)CC(C(=O)N(C(C)C)C(C)C)=C1C (stereo unspecified)	none (no result: FBA Mtb inh, GDH-TPI counter)
COc1cccc(-c2cnc(C(O)c3ccc(Cl)cc3C)[nH]2)c1 (stereo unspecified)	none
Cc1ccc(N2CC(C(=O)Nc3nccs3)CC2=O)cc1Cl (stereo unspecified)	Bead autofluor 23923
CCc1ccc(OCC(=O)Nc2ccc(S(=O)(=O)N3CCCC3)cc2)c(Br)c1	Bead autofluor 23390
CC(C)Nc1nc(NCCN2CCCC2)c2sc(-c3ccccc3)cc2n1	none
CCOc1ccc(CCNC(=O)CCc2c(C)nc3ncnn3c2C)cc1OCC	none
O=C(O)CC1S/C(=N/N=C/C=C/c2ccccc2)NC1=O (stereo unspecified)	GDH-TPI counter 50
O=C(Nc1ccccc1-c1ccccc1)C1CCCN(c2ncccn2)C1 (stereo unspecified)	Bead autofluor 16368
O=C(c1cc(-c2cccnc2)nc2ccc(Cl)cc12)N1CCC2(CC1)OCCO2	none
Cc1ccc2c(c1)Sc1c(ccc3ccccc13)N2	none
Cc1ccc(C(C)C)c(OCCNCCc2ccccc2)c1	none
CCc1ccccc1OCC(=O)NC1CCCC1	Bead autofluor 23047
Cc1ccc(S(=O)(=O)N2CCN(C(=O)COC(=O)/C=C/c3cccc([N+](=O)[O-])c3)CC2)c(C)c1	none
COc1cc(/C=N/NC2=NS(=O)(=O)c3ccccc32)ccc1OC(C)=O	GDH-TPI counter 34
CC1=C(C#N)C(NC(=O)C2CC2)(C(F)(F)F)C(=O)N1 (stereo unspecified)	none
Cc1ccc(-c2nnn(CC(=O)N(Cc3cccs3)C(C(=O)NC3CCCC3)c3ccco3)n2)o1 (stereo unspecified)	Bead autofluor 16932
CCN(C[C@H]1N[C@@](CC)(C(=O)OC)[C@H]2C(=O)N(C)C(=O)[C@@H]12)C(=O)Nc1ccc(C)cc1	none
COc1cccc(OC)c1C(=O)OCC(=O)NCC1CCCCC1	none
CC(C)CCNC(=O)C1CCN(c2nc3ccccc3o2)CC1	Bead autofluor 16365
CC(C)Cc1nnc(NC(=O)C2CCCN(C(=O)c3ccc(Cl)cc3)C2)s1 (stereo unspecified)	none
COc1ccc(OCCNC(=S)Nc2cccc3ccccc23)cc1	Bead autofluor 22439
COc1ccc(-c2c(C(=O)O)nc3ccccc3c2C(=O)O)cc1	Bead autofluor 16308
Cc1cc(-c2csc(NC(=O)c3cc4ccccc4o3)n2)c(C)n1C	Bead autofluor 23885
O=C(Nc1ccc(Br)cc1)N1CCCCC1	none
Cc1nc2c(S(=O)(=O)c3ccccc3)cnn2c(C)c1C	FBA Mtb inh 44
FC(F)Oc1ccccc1NC(=S)NCc1ccco1	Bead autofluor 23284
O=c1c2cc(N3CCOCC3)ccc2[nH]c(=S)n1Cc1cccc(Cl)c1	Bead autofluor 23197
COc1cc(CNn2nnnc2N)cc(Br)c1OCc1c(Cl)cccc1Cl	Bead autofluor 23392, BoNT A protease inconclusive
CS(=O)(=O)/C(C#N)=C/c1cccn1S(=O)(=O)c1cccc2ccccc12	none
CNc1cncc(-c2ccoc2)n1	FBA Mtb inh 177
CN(C)c1nc2sc3c(c2c(=O)n1C)CC(C)(C)OC3	none
COc1ccccc1NC(=O)Cc1csc(NC(=S)Nc2ccccc2)n1	Bead autofluor 20382
CCN1CCN(c2nc(C)nc3c2sc(=S)n3C)CC1	GDH-TPI counter 35
O=C(NNC1=Nc2ccccc2SC1)c1ccc(F)cc1	none
O=C(CSc1nc(-c2ccco2)cc(C(F)(F)F)n1)N1CCN(c2ccc(Cl)cc2)CC1	none
CCCNC(=O)N[C@@H](Cc1ccccc1)C(=O)OC	Bead autofluor 22925, BoNT A protease inconclusive
CN(/N=C/c1cccnc1)c1cnn(-c2ccc(F)c(Cl)c2)c(=O)c1Cl	BoNT A protease inconclusive, BoNT F protease 36
C/C(=N\NC(=S)Nc1ccccc1C)c1cc2ccccc2o1	GDH-TPI counter 49
O=C(CCNc1n[nH]c(=O)[nH]c1=O)N1CCOCC1	Bead autofluor 22002, BoNT A protease inconclusive
CCCc1nc2cc(C)c(Br)c(C)n2c1Cc1ccc(OC)cc1C	none (no result: FBA Mtb inh, GDH-TPI counter)
Cc1nn(-c2ccc(F)cc2)c(Cl)c1/C=N/NC(=O)c1cccs1	none
CCOC(=O)C1=C(Cn2cnc3ccccc32)NC(=O)NC1c1ccc(OC)cc1 (stereo unspecified)	Bead autofluor 16933
CNc1cncc(-c2ccc(OC)cc2)n1	FBA Mtb inh 172
O=C(C[n+]1ccc(C(=O)c2ccccc2)cc1)Nc1cccc([N+](=O)[O-])c1	none (no result: FBA Mtb inh, GDH-TPI counter)
Cc1ccc(Sc2ncccc2COC(=O)NC(C)C)cc1	none
O=C(/C=C/c1cccc(Cl)c1)NCc1cccs1	Bead autofluor 21424
OCC1OCOC2C(CO)OCOC12 (stereo unspecified)	none
Cc1ccc(CNC(=O)C2CCC(=O)N2CCc2ccccc2)cc1 (stereo unspecified)	Bead autofluor 20485
Cc1nc(N2CCCCC2)c2sc(=S)n(C)c2n1	none
Cc1ccc(N=Cc2ccc(O)cc2O)cc1F	Bead autofluor 21566, BoNT A protease inconclusive
CCc1ccccc1NC(=S)N1N=CCC1c1ccccc1 (stereo unspecified)	none
CCCCc1cc(=O)oc2c(CN3CCCC3)c(O)c(Cl)cc12	FBA Mtb inh active
Cn1cccc1/C=N/NC(=O)c1ccco1	GDH-TPI counter 34
COCC(=O)NC1CCN(CC(=O)Nc2ccccc2[N+](=O)[O-])CC1	none
S=c1[nH]nc(SCc2ccccc2)c2[nH]cnc12	none
COc1cc(OC)cc(C(=O)Nc2ccc(S(=O)(=O)N3CCOCC3)cc2)c1	BoNT F protease inconclusive

High-throughput results from PubChem BioAssay.
